Values joined by “and” are separate entries in the source; they are usually repeats but may differ in a detail not shown here. Equal values may be shown once. Inconclusive results are not listed. Active and inactive are the calls of the source. Rule for the calls, unless noted: active = hit-call score of the fitted dose curve at least 0.9, where 1 is the maximum; inconclusive = response in the unintended direction; inactive = score below 0.9.
Tests used:
[1] = target: rat Androgen Receptor (AR), Ar (gene 24208) (UniProt P15207); assay: NVS_NR_rAR: NovaScreen (NVS) Nuclear Receptor Binding Assay for rat Androgen Receptor (AR) (AID 2283366)
rat Androgen Receptor (AR), Ar (gene 24208), sequence (P15207 whole entry, looked up): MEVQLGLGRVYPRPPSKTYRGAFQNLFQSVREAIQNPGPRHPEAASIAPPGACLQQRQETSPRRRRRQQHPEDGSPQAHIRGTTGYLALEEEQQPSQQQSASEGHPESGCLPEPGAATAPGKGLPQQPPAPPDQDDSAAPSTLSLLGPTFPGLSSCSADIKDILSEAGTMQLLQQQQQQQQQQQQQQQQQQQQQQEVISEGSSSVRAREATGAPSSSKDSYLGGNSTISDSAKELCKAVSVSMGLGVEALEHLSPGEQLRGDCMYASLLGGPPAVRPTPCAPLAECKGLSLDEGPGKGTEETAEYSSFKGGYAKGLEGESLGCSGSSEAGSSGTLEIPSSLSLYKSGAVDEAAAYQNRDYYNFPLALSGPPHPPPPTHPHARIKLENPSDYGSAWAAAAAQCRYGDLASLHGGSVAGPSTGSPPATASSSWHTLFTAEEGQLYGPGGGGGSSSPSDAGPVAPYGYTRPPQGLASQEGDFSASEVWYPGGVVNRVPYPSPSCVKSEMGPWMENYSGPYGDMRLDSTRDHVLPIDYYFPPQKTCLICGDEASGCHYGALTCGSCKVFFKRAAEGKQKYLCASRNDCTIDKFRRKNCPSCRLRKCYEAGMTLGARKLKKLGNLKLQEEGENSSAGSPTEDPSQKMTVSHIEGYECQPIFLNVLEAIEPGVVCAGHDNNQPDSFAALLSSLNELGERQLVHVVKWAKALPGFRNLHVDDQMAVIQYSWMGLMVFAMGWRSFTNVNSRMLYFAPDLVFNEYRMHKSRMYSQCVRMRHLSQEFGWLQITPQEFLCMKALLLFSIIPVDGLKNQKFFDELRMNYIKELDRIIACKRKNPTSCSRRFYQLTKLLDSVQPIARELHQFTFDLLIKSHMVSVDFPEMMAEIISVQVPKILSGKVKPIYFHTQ
How it was run: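 Cell-free radioligand binding on extracts of prostate from testosterone-pretreated rats, read by filter-based scintillation counting 18 h after dosing. Loss of bound signal fitted positively versus DMSO; primary screen in duplicate at 25 uM, actives followed up in concentration series.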

[2] = CEETOX_H295R_11DCORT: CeeTox H295R High-throughput Steroidogenesis Assay for 11-Deoxycortisol (11DCORT) (AID 2283432; active = hit-call score of the fitted dose curve at least 0.9, where 1 is the maximum; inactive = score below 0.9); conditions: actives raise or lower the signal
How it was run: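 H295R cells prestimulated 48 h with 10 uM forskolin, then exposed 48 h to chemical in 0.1% DMSO. 11-Deoxycortisol in medium quantified by HPLC-MS/MS after MTBE extraction; bidirectional fit versus DMSO. MTT viability read in same wells.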

[3] = CEETOX_H295R_OHPREG: CeeTox H295R High-throughput Steroidogenesis Assay for OH-Pregnenolone (OHPREG) (AID 2283434; active = hit-call score of the fitted dose curve at least 0.9, where 1 is the maximum; inactive = score below 0.9); conditions: actives raise or lower the signal
How it was run: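 Human adrenal H295R cells were prestimulated 48 h with 10 uM forskolin, then exposed 48 h to chemical in 0.1% DMSO. Medium 17alpha-hydroxypregnenolone was quantified by HPLC-MS/MS after MTBE extraction; bidirectional fitting versus DMSO baseline.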

[4] = target: Nuclear receptor subfamily 1 group I member 2 (Homo sapiens) (UniProt O75469); assay: NVS_NR_hPXR: NovaScreen (NVS) Nuclear Receptor Binding Assay for human Pregnane X Receptor (PXR) (AID 2283365);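 note: a drop in FRET signal versus DMSO baseline means the compound binds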
Nuclear receptor subfamily 1 group I member 2 (Homo sapiens), sequence (O75469 whole entry, looked up): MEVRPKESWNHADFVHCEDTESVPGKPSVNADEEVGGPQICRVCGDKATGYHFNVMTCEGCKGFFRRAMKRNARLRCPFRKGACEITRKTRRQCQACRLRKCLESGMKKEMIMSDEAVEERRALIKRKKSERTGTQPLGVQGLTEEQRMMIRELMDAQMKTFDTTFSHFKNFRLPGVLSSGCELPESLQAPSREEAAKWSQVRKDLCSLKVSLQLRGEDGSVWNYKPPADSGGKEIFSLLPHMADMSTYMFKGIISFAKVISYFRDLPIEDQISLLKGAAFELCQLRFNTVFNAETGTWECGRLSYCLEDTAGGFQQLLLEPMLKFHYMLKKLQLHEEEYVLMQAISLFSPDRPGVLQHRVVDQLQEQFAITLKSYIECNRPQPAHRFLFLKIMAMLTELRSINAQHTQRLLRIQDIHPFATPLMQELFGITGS
How it was run: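 Cell-free TR-FRET binding assay with extracted human PXR protein, read 2 h after dosing. Primary screen run in duplicate at 25 uM, actives followed in concentration series; loss of signal fitted against DMSO baseline.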

[5] = target: Retinoic acid receptor RXR-alpha (Homo sapiens) (UniProt P19793); assay: OT_NURR1_NURR1RXRa_0480: Odyssey Thera (OT) 8-hour HEK293T Protein Complementation Assay for Nurr1/retinoid X receptor (RXR) (AID 2283385)
Retinoic acid receptor RXR-alpha (Homo sapiens), sequence (P19793 whole entry, looked up, the tested form may be a part): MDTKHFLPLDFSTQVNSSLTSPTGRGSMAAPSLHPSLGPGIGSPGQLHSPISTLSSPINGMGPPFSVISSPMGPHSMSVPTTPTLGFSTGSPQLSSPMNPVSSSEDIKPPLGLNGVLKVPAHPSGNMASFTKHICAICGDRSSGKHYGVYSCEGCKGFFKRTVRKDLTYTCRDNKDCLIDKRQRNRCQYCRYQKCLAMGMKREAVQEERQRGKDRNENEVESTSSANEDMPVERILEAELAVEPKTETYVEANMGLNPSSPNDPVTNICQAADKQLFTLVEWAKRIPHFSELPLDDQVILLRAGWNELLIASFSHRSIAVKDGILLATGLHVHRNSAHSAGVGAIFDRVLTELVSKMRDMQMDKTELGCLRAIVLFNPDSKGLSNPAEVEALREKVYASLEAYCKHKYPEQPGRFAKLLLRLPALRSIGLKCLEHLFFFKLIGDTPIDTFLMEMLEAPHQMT
How it was run: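 HEK293T cells expressing Nurr1 and RXRα fused to reporter fragments were dosed with compound for 8 hours. Complex formation was read as fluorescence intensity and analysed as gain of signal against DMSO as baseline.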

[6] = target: Retinoic acid receptor RXR-alpha (Homo sapiens) (UniProt P19793); assay: OT_NURR1_NURR1RXRa_1440: Odyssey Thera (OT) 24-hour HEK293T Protein Complementation Assay for Nurr1/retinoid X receptor (RXR) (AID 2283386)
How it was run: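 HEK293T cells were dosed with compound and read 24 h later by fluorescence intensity in a protein-fragment complementation format, where Nurr1–RXRα interaction reconstitutes a split reporter. Activity was fitted as gain of signal relative to DMSO baseline.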

[7] = target: Peroxisome proliferator-activated receptor gamma (Homo sapiens) (UniProt P37231); assay: OT_PPARg_PPARgSRC1_0480: Odyssey Thera (OT) 8-hour Protein-Complementation Assay for Peroxisome Proliferator-activated Receptor Gamma / SRC-1 Co-activator (AID 2283387)
How it was run: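 HEK293T transiently transfected with PPARg and SRC-1 fused to Venus YFP fragments, compounds 8 h at 37C. Fixed, Draq5-stained cells imaged; nuclear/cytoplasmic 488 nm fluorescence ratio over at least 350 cells per image; gain fitted versus DMSO.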

[8] = target: Peroxisome proliferator-activated receptor gamma (Homo sapiens) (UniProt P37231); assay: OT_PPARg_PPARgSRC1_1440: Odyssey Thera (OT) 24-hour Protein-Complementation Assay for Peroxisome Proliferator-activated Receptor Gamma/ SRC-1 Co-activator (AID 2283388)
How it was run: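 HEK293T transiently transfected with PPARg/SRC-1 split-Venus YFP fusions 48 h before dosing, then treated 24 h at 37C. Fixed cells imaged; nuclear/cytoplasmic 488 nm fluorescence ratio, gain of signal versus DMSO.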

[9] = target: Estrogen receptor beta (Homo sapiens) (UniProt Q92731); assay: OT_ER_ERbERb_1440: Odyssey Thera (OT) 24-hour HEK293T Protein-Complementation Assay for Estrogen Receptor-beta/-beta Homodimer (AID 2283380);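 note: fluorescence gain from ER beta LBD homodimer complementation read by laser scanning cytometry; scored as signal increase over DMSO baseline for both agonists and antagonists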
Estrogen receptor beta (Homo sapiens), sequence (Q92731 whole entry, looked up, the tested form may be a part): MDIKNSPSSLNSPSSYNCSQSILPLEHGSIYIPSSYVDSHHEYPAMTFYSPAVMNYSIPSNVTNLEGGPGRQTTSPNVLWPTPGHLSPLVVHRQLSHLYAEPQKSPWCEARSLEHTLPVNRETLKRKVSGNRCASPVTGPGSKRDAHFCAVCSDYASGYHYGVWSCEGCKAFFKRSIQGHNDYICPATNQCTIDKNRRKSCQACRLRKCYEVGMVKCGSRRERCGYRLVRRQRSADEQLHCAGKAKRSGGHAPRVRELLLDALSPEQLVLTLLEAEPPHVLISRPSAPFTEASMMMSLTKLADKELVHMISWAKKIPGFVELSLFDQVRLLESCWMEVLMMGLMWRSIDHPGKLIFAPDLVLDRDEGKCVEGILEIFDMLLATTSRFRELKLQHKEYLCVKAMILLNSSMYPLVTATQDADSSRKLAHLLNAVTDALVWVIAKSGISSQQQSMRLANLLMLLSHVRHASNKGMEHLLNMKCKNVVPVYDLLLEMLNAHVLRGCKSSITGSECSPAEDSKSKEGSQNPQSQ
How it was run: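 HEK293T cells stably expressing human ER-beta LBD (aa 310-547) PCA homodimer pair, dosed 24 h; formaldehyde-fixed, Draq5-stained. Readout: increase in nuclear (agonist) or nuclear plus cytoplasmic (antagonist) fluorescence intensity versus DMSO, gain-of-signal fitting.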

[10] = target: Estrogen receptor (Homo sapiens) (UniProt P03372); assay: OT_ERa_GFPERaERE_0480: Odyssey Thera (OT) 8-hour HeLa Transcription Induction Assay for Estrogen Receptor (AID 2283381; active = hit-call score of the fitted dose curve at least 0.9, where 1 is the maximum; inactive = score below 0.9)
Estrogen receptor (Homo sapiens), sequence (P03372 whole entry, looked up): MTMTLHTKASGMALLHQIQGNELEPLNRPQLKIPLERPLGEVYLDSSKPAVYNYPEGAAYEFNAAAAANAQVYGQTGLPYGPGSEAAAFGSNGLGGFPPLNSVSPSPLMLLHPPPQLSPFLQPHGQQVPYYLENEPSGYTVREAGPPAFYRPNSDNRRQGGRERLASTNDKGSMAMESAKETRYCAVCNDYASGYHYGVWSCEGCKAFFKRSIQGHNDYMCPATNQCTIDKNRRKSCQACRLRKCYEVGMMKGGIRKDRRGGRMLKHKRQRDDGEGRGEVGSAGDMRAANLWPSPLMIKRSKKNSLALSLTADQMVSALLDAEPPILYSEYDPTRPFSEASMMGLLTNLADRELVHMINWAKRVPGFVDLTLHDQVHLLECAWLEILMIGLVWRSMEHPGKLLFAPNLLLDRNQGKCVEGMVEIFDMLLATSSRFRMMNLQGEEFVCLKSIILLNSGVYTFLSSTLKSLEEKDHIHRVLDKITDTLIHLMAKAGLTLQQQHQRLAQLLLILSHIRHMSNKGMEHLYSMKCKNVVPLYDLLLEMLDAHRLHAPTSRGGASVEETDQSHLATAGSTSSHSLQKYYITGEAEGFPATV
How it was run: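 HeLa cells dosed with compound and imaged by fluorescence microscopy at 8 h; GFP induction from an ERE reporter quantified by high-content image analysis and fitted as gain of signal against DMSO baseline.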

[11] = target: Estrogen receptor (Homo sapiens) (UniProt P03372); assay: OT_ERa_GFPERaERE_0120: Odyssey Thera (OT) 2-hour HeLa Transcription Induction Assay for Estrogen Receptor (AID 2283382)
How it was run: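 HeLa cells were dosed with test chemical and read 2 hours later for GFP-ERα/ERE-linked fluorescent protein induction by fluorescence microscopy. Gain-of-signal was fitted relative to DMSO baseline, quantified by high content image analysis.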

[12] = target: Bile acid receptor (Homo sapiens) (UniProt Q96RI1); assay: OT_FXR_FXRSRC1_0480: Odyssey Thera (OT) 8-hour HEK293T Protein-Complementation Assay for Farnesoid X receptor/SRC-1 Co-activator (AID 2283383)
Bile acid receptor (Homo sapiens), sequence (Q96RI1 whole entry, looked up, the tested form may be a part): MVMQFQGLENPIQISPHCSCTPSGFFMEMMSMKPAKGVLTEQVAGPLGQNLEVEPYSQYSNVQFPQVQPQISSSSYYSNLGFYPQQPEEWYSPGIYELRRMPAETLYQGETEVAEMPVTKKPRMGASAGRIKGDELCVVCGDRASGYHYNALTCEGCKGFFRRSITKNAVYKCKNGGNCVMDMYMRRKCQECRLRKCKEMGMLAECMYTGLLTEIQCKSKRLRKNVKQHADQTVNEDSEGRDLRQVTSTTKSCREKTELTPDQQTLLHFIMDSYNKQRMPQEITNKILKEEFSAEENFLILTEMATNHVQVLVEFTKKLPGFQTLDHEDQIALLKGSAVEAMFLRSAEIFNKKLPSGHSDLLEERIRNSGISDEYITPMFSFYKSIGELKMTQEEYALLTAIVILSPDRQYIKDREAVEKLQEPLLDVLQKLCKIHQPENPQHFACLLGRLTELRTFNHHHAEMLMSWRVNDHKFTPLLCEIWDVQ
How it was run: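 HEK293T cells expressing FXR and SRC-1 fused to reporter fragments were dosed with compound for 8 h; fluorescence from the reconstituted reporter marked co-activator recruitment. Gain of signal was fitted against the DMSO baseline.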

[13] = target: Bile acid receptor (Homo sapiens) (UniProt Q96RI1); assay: OT_FXR_FXRSRC1_1440: Odyssey Thera (OT) 24-hour HEK293T Protein-Complementation Assay for Farnesoid X receptor/SRC-1 Co-activator (AID 2283384)
How it was run: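 HEK293T cells were dosed with compound and read 24 h later by fluorescence intensity from protein-fragment complementation reporting FXR/SRC-1 co-activator interaction. Gain of signal was fitted relative to DMSO negative control as baseline.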

[14] = target: Peroxisome proliferator-activated receptor gamma (Homo sapiens) (UniProt P37231); assay: NVS_NR_hPPARg: NovaScreen (NVS) Nuclear Receptor Binding Assay for human Peroxisome Proliferator-activated Receptor gamma (PPARg) (AID 2283370)
How it was run: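 Cell-free fluorescence polarization binding to human PPARg protein, read 2 h after dosing. Primary screen in duplicate at 25 uM, actives followed in concentration series; loss of signal relative to DMSO scored.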

[15] = tested on: guinea pig Dopamine Transporter (DAT), gene 100714898; assay: NVS_TR_gDAT: NovaScreen (NVS) Transporter Assay for guinea pig Dopamine Transporter (DAT) (AID 2283369);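 note: active compounds lower bound radioligand signal relative to DMSO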
How it was run: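 Guinea pig striatal membranes, cell-free radioligand binding with filter-based scintillation counting, read 2 h after dosing. Loss of signal versus DMSO baseline; single-concentration primary (25 uM) then concentration-response up to 50 uM.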

[16] = target: rat Serotonin Transporter (SERT), Slc6a4 (gene 25553) (UniProt P31652); assay: NVS_TR_rSERT: NovaScreen (NVS) Transporter Assay for rat Serotonin Transporter (SERT) (AID 2283375)
How it was run: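 Rat forebrain membranes; radioligand displacement at SERT read by filter-based scintillation counting, 1 h after dosing. Screened in duplicate at 25 uM, actives then run in concentration series; loss of signal versus DMSO baseline.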

[17] = target: guinea pig Sigma Receptor, Non-selective Binding, SIGMAR1 (gene 100135589) (UniProt Q60492); assay: NVS_OR_gSIGMA_NonSelective: NovaScreen (NVS) Nuclear Receptor Binding Assay for guinea pig Sigma Receptor, Non-selective Binding (AID 2283367)
guinea pig Sigma Receptor, Non-selective Binding, SIGMAR1 (gene 100135589), sequence (Q60492 whole entry, looked up): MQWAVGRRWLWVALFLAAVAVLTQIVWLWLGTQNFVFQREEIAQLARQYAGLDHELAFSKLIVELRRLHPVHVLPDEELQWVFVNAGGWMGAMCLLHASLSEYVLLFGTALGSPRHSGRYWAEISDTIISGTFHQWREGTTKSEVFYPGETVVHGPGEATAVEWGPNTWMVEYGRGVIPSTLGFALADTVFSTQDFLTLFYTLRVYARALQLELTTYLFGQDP
How it was run: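 Guinea pig brain membranes, cell-free radioligand binding; read 1 h after dosing by filter-based scintillation counting. Loss of signal vs DMSO baseline taken as displacement. Primary screen single concentration 25 uM in duplicate; actives retested in concentration series.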

[18] = target: Norway rat Vesicular Monoamine Transporter (VMAT2), neurotransmitter transporter, Slc18a2 (gene 25549) (UniProt Q01827); assay: NVS_TR_rVMAT2: NovaScreen (NVS) Transporter Assay for Norway rat Vesicular Monoamine Transporter (VMAT2), neurotransmitter transporter (AID 2283376);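 note: actives lower the bound radioligand signal below the DMSO level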
Norway rat Vesicular Monoamine Transporter (VMAT2), neurotransmitter transporter, Slc18a2 (gene 25549), sequence (Q01827 whole entry, looked up): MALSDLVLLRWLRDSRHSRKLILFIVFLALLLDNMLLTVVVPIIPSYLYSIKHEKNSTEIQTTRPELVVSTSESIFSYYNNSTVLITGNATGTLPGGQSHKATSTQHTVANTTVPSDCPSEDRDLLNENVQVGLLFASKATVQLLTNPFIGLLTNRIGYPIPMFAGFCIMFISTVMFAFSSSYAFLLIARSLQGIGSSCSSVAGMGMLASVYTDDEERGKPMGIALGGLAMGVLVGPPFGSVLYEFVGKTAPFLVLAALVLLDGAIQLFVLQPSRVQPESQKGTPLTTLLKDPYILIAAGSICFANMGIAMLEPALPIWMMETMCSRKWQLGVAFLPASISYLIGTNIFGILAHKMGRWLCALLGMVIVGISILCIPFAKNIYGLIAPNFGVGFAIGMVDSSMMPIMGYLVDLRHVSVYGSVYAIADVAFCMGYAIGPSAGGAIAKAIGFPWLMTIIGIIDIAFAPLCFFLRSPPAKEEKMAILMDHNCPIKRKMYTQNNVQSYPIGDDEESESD
How it was run: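 Rat forebrain tissue preparation used in a cell-free radioligand binding format; displacement read by filter-based scintillation counting 1 hour after dosing. Primary screen in duplicate at 25 uM, actives then run in concentration series; loss of signal versus DMSO baseline.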

[19] = target: human Norepinephrine Transporter (NET), SLC6A2 (gene 6530) (UniProt P23975); assay: NVS_TR_hNET: NovaScreen (NVS) Transporter Assay for human Norepinephrine Transporter (NET) (AID 2283377);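 note: cell-free membrane protein extracted from CHO cells expressing human NET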
human Norepinephrine Transporter (NET), SLC6A2 (gene 6530), sequence (P23975 whole entry, looked up): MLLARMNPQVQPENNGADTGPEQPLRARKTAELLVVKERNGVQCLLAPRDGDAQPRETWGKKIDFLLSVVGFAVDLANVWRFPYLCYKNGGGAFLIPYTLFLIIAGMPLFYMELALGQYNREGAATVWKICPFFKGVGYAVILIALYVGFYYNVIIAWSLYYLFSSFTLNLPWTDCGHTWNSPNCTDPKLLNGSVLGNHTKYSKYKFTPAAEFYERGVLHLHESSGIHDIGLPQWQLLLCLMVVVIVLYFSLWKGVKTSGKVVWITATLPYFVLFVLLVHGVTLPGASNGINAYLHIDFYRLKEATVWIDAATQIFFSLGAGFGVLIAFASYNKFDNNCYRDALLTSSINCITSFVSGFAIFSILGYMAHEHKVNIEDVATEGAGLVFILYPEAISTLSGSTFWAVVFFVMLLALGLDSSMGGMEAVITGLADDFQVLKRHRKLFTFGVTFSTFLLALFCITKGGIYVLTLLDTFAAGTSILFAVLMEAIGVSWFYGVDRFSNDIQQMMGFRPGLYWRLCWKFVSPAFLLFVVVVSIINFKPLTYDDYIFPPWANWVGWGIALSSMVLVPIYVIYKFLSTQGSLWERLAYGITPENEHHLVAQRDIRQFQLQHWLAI
How it was run: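 Radioligand binding to human NET in cell-free CHO-derived protein preparations, read by filter-based scintillation counting 1 hour after dosing. Loss of signal versus DMSO baseline indicated displacement; primary screening in duplicate at 25 uM, actives then titrated.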

[20] = target: human Dopamine Transporter (DAT), SLC6A3 (gene 6531) (UniProt Q01959); assay: NVS_TR_hDAT: NovaScreen (NVS) Transporter Assay for human Dopamine Transporter (DAT) (AID 2283374);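 note: activity means loss of bound radioligand signal relative to DMSO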
How it was run: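 Cell-free radioligand binding to extracted human DAT protein, read 1 h after dosing by filter-based scintillation counting. Loss of specific binding scored against DMSO baseline; primary screen in duplicate at 25 uM, actives then run in concentration series.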

Measured: AC50

OC(Cc1ccccc1Cl)(Cn1[nH]cnc1=S)C1(Cl)CC1 (centres undefined)
inactive: [1] | [2] | [3]

Clc1cccc(Cl)c1Cl
inactive: [4] | [5] | [6] | [7] | [8]

C=CC(Cl)CCl (centres undefined)
active: [4] 5.06 µM
inactive: [9] | [5] | [6] | [7] | [8]

O=C(NC(=O)c1c(F)cccc1F)Nc1cc(Cl)c(OC(F)(F)C(F)C(F)(F)F)cc1Cl (centres undefined)
inactive: [4] | [9] | [10] | [11] | [7] | [8]
active: [12] 50 µM | [13] 43.7 µM | [5] 66.5 µM | [6] 50 µM

O=C1c2ccccc2C(=O)C1C(=O)C(c1ccccc1)c1ccc(Cl)cc1 (centres undefined)
active: [1] 4.96 µM | [14] 16.2 µM | [5] 50 µM | [6] 73.2 µM | [8] 69.3 µM
inactive: [10] | [11] | [7]

CCC[CH2][Sn]([Cl])([Cl])[CH2]CCC
inactive: [14] | [9] | [7] | [8] | [2] | [3]
active: [4] 5.56 µM | [10] 1.76 µM | [11] 3.3 µM

CC(O)(CS(=O)(=O)c1ccc(F)cc1)C(=O)Nc1ccc(C#N)c(C(F)(F)F)c1 (centres undefined)
active: [9] 1.75 µM | [10] 12.8 µM
inactive: [4] | [11] | [6] | [7] | [8]

O=CCCl
inactive: [4] | [9] | [10] | [11] | [5] | [7] | [8]

O=S1(=O)OC(c2cc(Br)c(O)c(Br)c2)(c2cc(Br)c(O)c(Br)c2)c2ccccc21
active: [4] 5.92 µM | [1] 3.11 µM | [14] 2.87 µM | [5] 71.9 µM | [6] 14.4 µM | [7] 46.5 µM | [8] 51.9 µM
inactive: [9] | [10] | [11] | [13]

O=C1C=CC(=O)c2ccccc21
inactive: [1]
active: [15] 5.42 µM | [16] 28.9 µM

CCCCCCCCCCCCN(C)C
inactive: [18] | [19] | [9] | [10] | [11] | [12] | [13] | [6] | [7] | [8] | [2] | [3]
active: [17] 1.51 µM

CCCCCCCCCCCCOS(=O)(=O)O
inactive: [18] | [5] | [6]
active: [4] 38.1 µM and 17.4 µM

COc1ccc(N)cc1
inactive: [4] | [7] | [8] | [2] | [3]
active: [6] 13.8 µM

O=c1[nH]c(=O)n(Cl)c(=O)n1Cl
inactive: [4] | [5] | [6] | [7] | [8]

Nc1ccc(N)cc1
inactive: [13] | [5] | [6] | [7] | [8] | [3]
active: [4] 25 µM | [9] 12.4 µM

[Cl][Sn]([c]1ccccc1)([c]1ccccc1)[c]1ccccc1
inactive: [18]
active: [1] 2.42 µM | [20] 2.89 µM | [19] 1.19 µM

CCCCCCCCCCCCc1cccc(S(=O)(=O)O)c1
inactive: [5] | [6]
active: [4] 26.6 µM | [20] 32.9 µM | [19] 18.7 µM
